From PubChem BioAssay (NCI) come the findings set out here.

Compounds without any hit were thinned out: in the full panel of roughly 83,000, 20% have a hit.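 Single-dose data. Exposure time 48 hours. Values below 10 considered active.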 Unmarked numbers belong to inactive results. Calls of active or inactive are those of the source.

Among the test systems are NCI-H23 lung; NCI-H226 lung; NCI-H322M lung; HOP-62 NSCLC; NCI-H460 lung; HOP-92 NSCLC; NCI-H522 lung; A549/ATCC NSCLC; 786-0 renal; COLO 205 colon.
Common to all, as to test: NCI-60 one-dose screen, 48 h (100 = growth as untreated, 0 = no growth, -100 = all killed)
Holding throughout (conditions): 10 µM unless noted

`O=C(O)c1ccccc1C(F)(F)F`: the growth with NCI-H23 lung was 66.7%; in the assay with NCI-H226 lung it was 89.2%; in the assay with NCI-H322M lung, 106%; with HOP-62 NSCLC it was 103%; with NCI-H460 lung it was 102%; with HOP-92 NSCLC, 88.2%. Besides, the growth is 72.1% in the assay with NCI-H522 lung, 16.1% in the assay on A549/ATCC NSCLC, 96.2% with 786-0 renal and 102% with COLO 205 colon.

For the molecule `Cc1ccc(-n2nc3n(/c2=N\C(=O)NS(=O)(=O)c2ccc(C)cc2)CCN3C2=NCCN2)cc1`, the growth in the assay on NCI-H23 lung is 106%; in the assay on NCI-H226 lung, 95.3%; in the assay with NCI-H322M lung, 105%; in the assay with HOP-62 NSCLC it was 93.4%; in the assay with NCI-H460 lung it was 106%; in the assay on HOP-92 NSCLC, 104%. For the same molecule, the growth with NCI-H522 lung is 88.6%; with A549/ATCC NSCLC, 95.4%; in the assay on 786-0 renal, 99.4%; with COLO 205 colon, 115%.

In the case of `Cc1ccc(C2=C/C(=C/c3ccc(Br)cc3)C(=O)N2CCc2ccc(S(N)(=O)=O)cc2)cc1`, the growth in the assay with NCI-H23 lung was 100%; with NCI-H226 lung it was 97%; in the assay with NCI-H322M lung, 90.6%; in the assay with HOP-62 NSCLC, 96.1%; with NCI-H460 lung it was 100%; in the assay on HOP-92 NSCLC, 89.9%. For the same molecule, the growth in the assay on NCI-H522 lung was 89%; with A549/ATCC NSCLC, 96%; in the assay with 786-0 renal, 97.1%; with COLO 205 colon, 115%.

`CC(C)C1=NOC(=O)C1=Cc1cn(-c2ccccc2)nc1-c1ccc(Br)cc1`: the growth was 85.8% in the assay with NCI-H23 lung; 93.7% in the assay on NCI-H226 lung; 90.5% in the assay with NCI-H322M lung; 91.3% with HOP-62 NSCLC; 83.5% in the assay with NCI-H460 lung; 83.1% in the assay with HOP-92 NSCLC. The growth with NCI-H522 lung is 86%; in the assay on A549/ATCC NSCLC, 98.2%; in the assay with 786-0 renal, 82.9%; in the assay on COLO 205 colon it was 97.8%.

In the case of `COc1ccc(-c2cc(-c3ccccc3)nc(NCCNc3ccnc4cc(Cl)ccc34)n2)cc1`, the growth is -77.2% (active) in the assay with NCI-H23 lung; -37.9% (active) in the assay with NCI-H226 lung; -81% (active) in the assay on NCI-H322M lung; -83.8% (active) with HOP-62 NSCLC; -60% (active) in the assay with NCI-H460 lung; -77.4% (active) in the assay with HOP-92 NSCLC. Besides, the growth in the assay with NCI-H522 lung is -61.9% (active); in the assay with A549/ATCC NSCLC, -75.5% (active); with 786-0 renal it was -81.7% (active); in the assay with COLO 205 colon, -80.8% (active).

In the case of `c1ccc(-c2nnc(-c3c[nH]c4ncccc34)s2)cc1`, the growth in the assay on NCI-H23 lung is 92.6%; in the assay with NCI-H226 lung, 87.9%; with NCI-H322M lung, 95.7%; in the assay with HOP-62 NSCLC, 98.6%; in the assay on NCI-H460 lung, 96.4%; in the assay on HOP-92 NSCLC it was 104%. The growth with NCI-H522 lung was 87.7%; with A549/ATCC NSCLC it was 95.6%; in the assay with 786-0 renal it was 104%; in the assay with COLO 205 colon, 115%.

`C=C(C)[C@@H]1CC[C@]2(C)[C@H](CC[C@@H]3[C@@H]([C@@](C)(O)CCC=C(C)C)CC[C@]32C)[C@@]1(C)CCC(=O)O`: the growth with NCI-H23 lung was -5.71% [100 µM] (active); with NCI-H226 lung, -41.5% [100 µM] (active); with NCI-H322M lung it was -6.31% [100 µM] (active); with HOP-62 NSCLC, -61.4% [100 µM] (active); in the assay with NCI-H460 lung, -34.9% [100 µM] (active); with HOP-92 NSCLC, -49.4% [100 µM] (active). Besides, the growth was -13.6% [100 µM] (active) in the assay on NCI-H522 lung, 14.9% [100 µM] with A549/ATCC NSCLC, 1.09% [100 µM] (active) in the assay with 786-0 renal and -69.5% [100 µM] (active) in the assay on COLO 205 colon.

Turning to `CC(C)CCSc1nc(N)nc2nc[nH]c12`, the growth in the assay on NCI-H23 lung is 104%; in the assay on NCI-H226 lung, 96.7%; with NCI-H322M lung, 143%; in the assay with HOP-62 NSCLC, 102%; in the assay with NCI-H460 lung, 96.8%; in the assay with HOP-92 NSCLC it was 76.4%. The growth in the assay on NCI-H522 lung is 79.9%; with A549/ATCC NSCLC it was 104%; in the assay on 786-0 renal it was 95.9%; in the assay on COLO 205 colon, 102%.

As for `Nc1nnc(CSc2nnc3n(Cc4ccccc4)c(=O)c4c5c(sc4n23)CCCC5)s1`, the growth is 88.5% in the assay on NCI-H23 lung; 90.6% with NCI-H226 lung; 111% in the assay on NCI-H322M lung; 99.2% in the assay with HOP-62 NSCLC; 15.4% with NCI-H460 lung; 70.6% with HOP-92 NSCLC. The growth in the assay on NCI-H522 lung was 66.8%; in the assay with A549/ATCC NSCLC, 95.1%; in the assay with 786-0 renal, 93.3%; in the assay with COLO 205 colon, 77.4%.

On to `N#CC1C(=O)NC(c2ccccc2[N+](=O)[O-])c2sc3c(F)cccc3c21` (stereo not given), for which the growth is 68.9% in the assay with NCI-H23 lung; -14.9% (active) in the assay with NCI-H226 lung; 67.2% in the assay on NCI-H322M lung; 33.8% with HOP-62 NSCLC; 2.01% (active) with NCI-H460 lung; 82.7% in the assay with HOP-92 NSCLC. In addition, the growth in the assay on NCI-H522 lung was 88.6%; in the assay on A549/ATCC NSCLC, 47.2%; in the assay on 786-0 renal, 90%; in the assay on COLO 205 colon it was 70.1%.

For `C=C(C)C1CCC2(C(=O)O)CCC3(C)C(CCC4C5(C)CCC(OC(=O)NCc6ccccc6)C(C)(C)C5CCC43C)C12` (stereo not given), the growth in the assay with NCI-H23 lung is 32.3%; with NCI-H226 lung, 44.8%; in the assay on NCI-H322M lung, 59.3%; in the assay on HOP-62 NSCLC it was 48.4%; with NCI-H460 lung, 29.4%; with HOP-92 NSCLC it was -4.47% (active). The growth with NCI-H522 lung was -6.51% (active); with A549/ATCC NSCLC it was 26.7%; in the assay with 786-0 renal it was 44.8%; in the assay on COLO 205 colon, 13.7%.
